Test results from PubChem BioAssay (EPA / NIEHS).
Where “and” joins values, the source holds several entries; their conditions need not be identical. Equal values may be shown once. Records with an inconclusive call do not appear. Calls of active or inactive are those of the source. Rule for the calls, unless noted: active = hit-call score of the fitted dose curve at least 0.9, where 1 is the maximum; inactive = score below 0.9.

Key:
[1] = ATG_NF_kB_CIS: Attagene CIS-FACTORIAL HepG2 Assay for human Nuclear Factor Kappa B (NF-kB) (AID 2282991); details: HepG2 Attagene cis-factorial NF-kB reporter mRNA; actives raise or lower the signal
Outline: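 Read-out: reporter transcript levels quantified by RT-PCR plus capillary electrophoresis of 6-FAM-labelled, HpaI-cut fragments. Transfected HepG2 cells, 24 h compound exposure, endogenous NF-kB-driven cis element; gain or loss scored versus DMSO.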

[2] = ATG_NRF2_ARE_CIS: Attagene CIS-FACTORIAL HepG2 Assay for human Nuclear Factor Erythroid 2 Related Factor 2 (NFR2) response to Antioxidant Response Elements (ARE) (AID 2282992); details: HepG2 Attagene ARE/NRF2 reporter, transcription factor activity; actives raise or lower the signal;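 for AC50: reporter mRNA level measured by RT-PCR and capillary electrophoresis fluorescence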
Outline: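 Multiplexed reporter mRNA profiling in HepG2 after a 24 h chemical exposure. Curves fitted in both directions relative to DMSO negative control.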

[3] = target: Cellular tumor antigen p53 (Homo sapiens) (UniProt P04637); assay: ATG_p53_CIS: Attagene CIS-FACTORIAL HepG2 Assay for human p53 Transcription Factor (AID 2282994); details: HepG2 p53 cis-element reporter, Attagene mRNA; actives raise or lower the signal
Outline: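 Multiplexed reporter mRNA assay in human HepG2 liver cells; cis-regulated units report endogenous factor activity. Values come from bidirectional curve fitting against DMSO negative control after 24 h treatment.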

[4] = BSK_3C_TissueFactor: BioMAP Diversity Plus: 3C Assay for Tissue Factor Biomarker Activity (AID 2282997); details: BioMAP 3C HUVEC, tissue factor biomarker readout; actives raise or lower the signal
Outline: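 ELISA read-out of Tissue Factor levels on human umbilical vein endothelium collected 24 h after chemical dosing. Gain or loss of signal was fitted relative to DMSO.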

[5] = BSK_3C_uPAR: BioMAP Diversity Plus: 3C Assay for Urokinase-type plasminogen activator receptor (uPAR) Biomarker Activity (AID 2282998); details: BioMAP 3C HUVEC, uPAR biomarker ELISA; actives raise or lower the signal
Outline: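 Cell-surface uPAR on HUVEC (3C system) read by ELISA at 24 h post-treatment, with DMSO as baseline and fitting in both directions. Parallel cultures stained with SRB to flag overt cytotoxicity.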

[6] = BSK_3C_VCAM1: BioMAP Diversity Plus: 3C Assay for Vascular cell adhesion molecule 1 (VCAM1) Biomarker Activity (AID 2282999); details: BioMAP 3C HUVEC, VCAM1 ELISA, cytokine-stimulated; actives raise or lower the signal
Outline: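 Endothelial cells from human umbilical vein are treated with test chemical. At 24 h, VCAM-1 is measured by ELISA, and responses in either direction are fitted relative to DMSO.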

[7] = BSK_4H_Eotaxin3: BioMAP Diversity Plus: 4H Assay for Eotaxin 3 Biomarker Activity (AID 2283000); details: primary human endothelial cells (HUVEC); actives raise or lower the signal
Outline: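 Chemicals were added to human umbilical vein endothelium cultures, and Eotaxin-3 was quantified by ELISA at 24 h. Values were derived by bidirectional fitting with DMSO serving as negative control and activity baseline.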

[8] = target: human Peroxisome Proliferator-activated Receptor alpha (PPARa), PPARA (gene 5465) (UniProt Q07869); assay: ATG_PPARa_TRANS: Attagene TRANS-FACTORIAL HepG2 Assay for human Peroxisome Proliferator-activated Receptor alpha (PPARa) (AID 2283001; active = hit-call score of the fitted dose curve at least 0.9, where 1 is the maximum;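 for AC50: potency for gain of reporter signal over DMSO so agonist or activator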)
Outline: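 Reporter transcripts from GAL4-UAS units in transfected HepG2 were quantified 24 h after dosing. Detection used reverse transcription, PCR, fluorescent primer extension and capillary electrophoresis, with DMSO as baseline.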

[9] = ATG_Oct_MLP_CIS: Attagene CIS-FACTORIAL HepG2 Assay for human Octamer-Binding Transcription Factor (Oct) (AID 2282993); details: HepG2 Attagene cis-factorial Oct reporter, mRNA; actives raise or lower the signal
Outline: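 Readout is reporter transcript level from RT-PCR with fluorescent primer extension and capillary electrophoresis, fitted in both directions against DMSO. Transfected HepG2 reporter units report endogenous factor activity after 24 h dosing.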

[10] = target: human Peroxisome Proliferator-activated Receptor delta (PPARd), PPARD (gene 5467) (UniProt Q03181); assay: ATG_PPARd_TRANS: Attagene TRANS-FACTORIAL HepG2 Assay for human Peroxisome Proliferator-activated Receptor delta (PPARd) (AID 2283002; active = hit-call score of the fitted dose curve at least 0.9, where 1 is the maximum)
Outline: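 Read-out is induced reporter mRNA, quantified by RT-PCR with fluorescent labelling and capillary electrophoresis after 24 h dosing. Cells are HepG2 transiently carrying multiple GAL4-UAS reporter units driven by exogenous NR-GAL4 chimeras; DMSO serves as baseline.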

Measured: AC50

Sequence of human Peroxisome Proliferator-activated Receptor delta (PPARd), PPARD (gene 5467) (Q03181 whole entry, looked up, the tested form may be a part): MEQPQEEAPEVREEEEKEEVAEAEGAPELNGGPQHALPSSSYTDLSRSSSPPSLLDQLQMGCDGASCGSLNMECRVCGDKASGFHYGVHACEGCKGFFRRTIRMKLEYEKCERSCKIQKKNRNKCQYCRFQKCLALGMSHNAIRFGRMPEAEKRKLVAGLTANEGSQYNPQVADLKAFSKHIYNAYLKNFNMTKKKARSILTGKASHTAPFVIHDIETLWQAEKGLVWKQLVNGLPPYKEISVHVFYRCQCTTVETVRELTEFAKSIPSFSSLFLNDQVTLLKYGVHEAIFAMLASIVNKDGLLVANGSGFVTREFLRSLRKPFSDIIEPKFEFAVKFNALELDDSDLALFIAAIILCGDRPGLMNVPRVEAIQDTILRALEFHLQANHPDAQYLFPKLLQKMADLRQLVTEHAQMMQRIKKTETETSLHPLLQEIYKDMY
Sequence of Cellular tumor antigen p53 (Homo sapiens) (P04637 whole entry, looked up): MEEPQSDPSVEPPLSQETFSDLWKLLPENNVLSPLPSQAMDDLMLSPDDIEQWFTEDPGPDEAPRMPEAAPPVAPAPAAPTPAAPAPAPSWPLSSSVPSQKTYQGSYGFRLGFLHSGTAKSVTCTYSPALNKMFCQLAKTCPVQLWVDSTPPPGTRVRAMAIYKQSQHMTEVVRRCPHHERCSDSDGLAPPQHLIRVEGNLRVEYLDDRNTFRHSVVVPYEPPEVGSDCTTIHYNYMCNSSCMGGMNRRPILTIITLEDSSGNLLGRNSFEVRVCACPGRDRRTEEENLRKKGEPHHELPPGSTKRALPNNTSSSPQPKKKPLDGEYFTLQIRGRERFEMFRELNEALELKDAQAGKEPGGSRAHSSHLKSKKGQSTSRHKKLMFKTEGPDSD
Sequence of human Peroxisome Proliferator-activated Receptor alpha (PPARa), PPARA (gene 5465) (Q07869 whole entry, looked up, the tested form may be a part): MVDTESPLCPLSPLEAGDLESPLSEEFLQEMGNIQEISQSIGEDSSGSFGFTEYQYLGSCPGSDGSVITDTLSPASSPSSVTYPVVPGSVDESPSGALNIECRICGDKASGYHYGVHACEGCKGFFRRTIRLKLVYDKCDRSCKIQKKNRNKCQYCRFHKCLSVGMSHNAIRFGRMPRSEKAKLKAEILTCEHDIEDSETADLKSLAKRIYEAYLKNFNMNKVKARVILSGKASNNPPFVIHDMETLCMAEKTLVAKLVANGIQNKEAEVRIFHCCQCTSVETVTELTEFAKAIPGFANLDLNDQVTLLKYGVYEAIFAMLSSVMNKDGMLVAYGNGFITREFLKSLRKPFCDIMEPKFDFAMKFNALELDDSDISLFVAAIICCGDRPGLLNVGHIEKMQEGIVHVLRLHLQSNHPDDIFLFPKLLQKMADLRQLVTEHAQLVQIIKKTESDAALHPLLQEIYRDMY

Cc1ccccc1OP(=O)(Oc1ccccc1)Oc1ccccc1
active: [2] 12.3 µM | [4] 20 µM | [5] 35.3 µM | [6] 20 µM | [7] 28.7 µM
inactive: [1] | [3] | [8]

CC[N+](CC)(CC)CC
inactive: [1] | [2] | [9] | [8]

CN(N=O)c1ccc([N+](=O)[O-])cc1
inactive: [1] | [9] | [8]
active: [2] 32.3 µM

Nc1nc(=S)[nH][nH]1
inactive: [1] | [2] | [3] | [8]

O=S(=O)(c1ccc(Cl)cc1)c1cc(Cl)c(Cl)cc1Cl
active: [2] 10.4 µM | [5] 6.4 µM
not listed: [8] | [9]
inactive: all other assays above

CNC(=O)N(C)c1nc2ccccc2s1
active: [2] 14.5 µM
inactive: [1] | [9] | [8] | [10]

O=S(=O)(F)C(F)(F)C(F)(F)C(F)(F)C(F)(F)F
inactive: [1] | [2] | [9] | [3] | [10]

NC(=O)CCl
active: [2] 78.2 µM
not listed: [9]
inactive: all other assays above

CC(C)C(C)(N)C#N (centres undefined)
inactive: [1] | [2] | [9] | [3] | [10]

O=S(=O)(Oc1ccc(Cl)cc1)c1ccc(Cl)cc1
inactive: [1] | [9] | [10]
active: [2] 23.1 µM

Nc1ccc(N)cc1
active: [2] 11.5 µM and 12.4 µM
not listed: [3] | [10]
inactive: all other assays above

CC(C)(C)c1ccccc1O
active: [1] 164 µM | [9] 138 µM
not listed: [3]
inactive: all other assays above

O=C(O)C1(c2ccc3c(c2)OC[C@H](Cc2ccc(-c4ccccc4)cc2)[C@H]3O)CCCC1
active: [2] 8.26 µM | [5] 29.9 µM | [6] 20 µM
inactive: [1] | [9] | [4] | [7]

N#Cc1ccncc1
inactive: [1] | [2] | [9] | [3] | [10]

O=c1[nH]c2ccccc2n1C1CCN(CCCC(c2ccc(F)cc2)c2ccc(F)cc2)CC1
active: [2] 3.15 µM
inactive: [1] | [3]

CC(C)(c1ccccc1)c1cc(-n2nc3ccccc3n2)c(O)c(C(C)(C)c2ccccc2)c1
inactive: [1] | [2] | [9] | [3] | [10]

CCCCCCCCCCCCc1cccc(S(=O)(=O)O)c1
active: [2] 44.3 µM | [8] 30 µM
not listed: [3] | [10]
inactive: all other assays above

O=C(Cc1ccccc1)OCCc1ccccc1
not listed: [8] | [9]
inactive: all other assays above

OCCN(CCO)CCO
not listed: [3] | [8] | [10]
inactive: all other assays above

Cc1cc(Cl)ccc1OCCCC(=O)O
inactive: [1] | [2] | [3] | [8]

C1CCC(C2CCCCC2)CC1
inactive: [1] | [9] | [10]
active: [2] 23.8 µM

Oc1c(Br)cc(Br)cc1Br
active: [2] 26.9 µM | [9] 57.1 µM | [5] 30.1 µM | [6] 31.4 µM
inactive: [1] | [4] | [7] | [10]

CC1(C)COP(Oc2ccccc2)OC1
inactive: [1] | [2] | [9] | [8] | [10]

Clc1cccc(Cl)c1
not listed: [3] | [8]
inactive: all other assays above

CC(C)(COCC1CO1)COCC1CO1 (centres undefined)
active: [2] 49.8 µM | [4] 3.97 µM
not listed: [8] | [9]
inactive: all other assays above

O=C/C(Cl)=C(/Cl)C(=O)O
inactive: [8] | [10]
active: [1] 35.2 µM | [2] 26.1 µM | [9] 144 µM

CCCCCCCCCCCCBr
active: [2] 55.7 µM
inactive: [1] | [3]

Cc1ccc(OP(=O)(Oc2ccc(C)cc2C)Oc2ccc(C)cc2C)c(C)c1
active: [1] 25.9 µM | [2] 12.3 µM
not listed: [8] | [9]
inactive: all other assays above

OC[C@@H](O)[C@H]1O[C@@H]2O[C@H](C(Cl)(Cl)Cl)O[C@@H]2[C@H]1O
inactive: [1] | [2] | [9] | [8]

CCOP(=S)(OCC)Oc1ccc(Cl)cc1Cl
inactive: [1] | [9] | [3] | [10]
active: [2] 43.7 µM

Clc1cnc(Oc2ccc(Oc3ncc(Cl)cc3Cl)cc2)c(Cl)c1
inactive: [1] | [2] | [3] | [8]

CN(C)CCN(C)C
inactive: [1] | [2] | [9] | [10]

Cc1cc(C)cc(C)c1
not listed: [3] | [10]
inactive: all other assays above

Oc1cc(Cl)c(Cl)cc1Cl
active: [9] 66.2 µM | [4] 20 µM | [5] 14.7 µM | [7] 27.6 µM
inactive: [1] | [2] | [6] | [8]

Clc1cccc(Cl)c1Cl
not listed: [3]
inactive: all other assays above

Cc1cc(Cl)ccc1OC(C)C(=O)O (centres undefined)
not listed: [9]
inactive: all other assays above

Cc1ccccc1OP(=O)(Oc1ccccc1C)Oc1ccccc1C
active: [2] 8.48 µM | [9] 119 µM | [4] 5.08 µM | [5] 11.1 µM | [6] 11.8 µM | [7] 9.39 µM
inactive: [3] | [10]

CN(C)c1ccc(N=O)cc1
active: [1] 6.42 µM | [2] 1.39 µM | [3] 44.6 µM
inactive: [8] | [10]

NNCCO
inactive: [2] | [9]

CCC[CH2][Sn]([CH2]CCC)([CH2]CCC)[CH2]CCC
inactive: [8]
active: [1] 11.1 µM | [2] 5.43 µM | [3] 18.5 µM

CCCSP(=S)(OCC)Oc1ccc(Cl)cc1Cl (centres undefined)
active: [2] 13.3 µM
inactive: [1] | [10]

O=[N+]([O-])c1c2ccccc2cc2ccccc12
active: [2] 5 µM
inactive: [9] | [3]

CC(C)(C#N)N=NC(C)(C)C#N
inactive: [2] | [9] | [3]

O=[N+]([O-])c1cc([As](=O)(O)O)ccc1O
inactive: [1] | [2] | [3] | [10]

Cc1cc(C(C)(C)c2ccc(O)c(C)c2)ccc1O
active: [2] 11.7 µM | [9] 34.8 µM | [3] 33.7 µM | [4] 13.6 µM | [5] 10 µM | [6] 15 µM
inactive: [7] | [10]

O=C(O)c1cc(I)cc(I)c1I
active: [2] 100 µM | [8] 17.3 µM
inactive: [1] | [3] | [10]

CCOP(=S)(OCC)OP(=S)(OCC)OCC
active: [5] 34 µM | [6] 31.9 µM | [7] 35.6 µM
not listed: [1] | [8]
inactive: all other assays above

COP(=S)(OC)Oc1cc(Cl)c(I)cc1Cl
inactive: [10]
active: [1] 55.6 µM | [2] 8.28 µM | [3] 52.6 µM

C=CCOC(N)=O
inactive: [1] | [2] | [3] | [10]

C=CCN=C=S
inactive: [1] | [2] | [3] | [8] | [10]

CC(C)=CC1C(C(=O)OCc2cccc(Oc3ccccc3)c2)C1(C)C (centres undefined)
not listed: [1] | [8]
inactive: all other assays above
